Screening data: PubChem, National Center for Advancing Translational Sciences (NCATS)
In the library only some 7.3% were active in any assay of this set; here they are far more common.
HCV inh: blocks hepatitis C virus; Huh7.5.1 HCVcc-Cre infection, luciferase reporter, 44 h; Potency, µM (titrated, usually from 41.8 µM), without a hit: at the top dose activity change, negative = inhibition, actives largely listed as inhibitors; 3.4% of 340,000 active; active = well fitted inhibition curve with a large enough effect; inconclusive = small, poorly fitted or top-dose-only effect, or another doubt; inactive = no such curve, though single readings can be large or run the other way; note: potency is the fitted concentration of half-maximal effect
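After 44 h co-culture of compound, cells and HCVcc-Cre (~0.5 moi), substrate is added for 15 min at room temperature and luciferase measured over 15 sec. Cells were seeded at 1,000/well and pre-cultured 4 h.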
HCMV inh: blocks human cytomegalovirus replication; HFF cells, HCMV-luciferase reporter, 72 h; stronger effect = lower value; activity change, negative = inhibition, % at 57.5 µM; AID 1259415; 4.5% of 410,000 active; in the data active = activity change below about -60%; inconclusive = no clear call, values can overlap the other calls; inactive = above about -39%
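Screen run at 2 compound doses on HFFs infected with reporter HCMV, MOI 1 PFU/cell. Luciferase activity from cell lysates at 72 h post infection gave inhibition relative to buffer-only and Salinomycin wells.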
Vaccinia mCherry: inhibitors of vaccinia virus infection (mCherry reporter signal). Vaccinia virus mCherry reporter infection, fluorescence. Potency, µM (highest dose often 36.5 µM), inactives show at the highest dose activity change, negative = inhibition, actives largely listed as inhibitors. 0.63% of 310,000 active. AID 720579; calls by dose curve; tested in A549 cells; note: potency is the fitted concentration of half-maximal effect; nearly all actives have a fitted effect of over 35% in size
FMDV inh: foot and mouth disease virus antiviral activity | FMDV antiviral cell-based qHTS | Potency, µM (series often up to 57.9 µM), without a hit: top-dose activity change, negative = inhibition, actives largely listed as inhibitors | 1.2% of 410,000 active | AID 1159524; calls by dose curve; tested in HEK293T cells; note: read-out not given here; potency is the fitted concentration of half-maximal effect; nearly all actives have a fitted effect of over 45% in size
VACV Venus inh: vaccinia inhibition (Venus reporter). 0.46% of 330,000 active. Vaccinia virus Venus reporter expression, fluorescence. Potency, µM (doses to about 36.5 µM), for inactives: top-dose activity change, negative = inhibition, most hits filed as inhibitors; calls by dose curve; tested in A549 cells; note: potency is the fitted concentration of half-maximal effect; nearly all actives have a fitted effect of over 30% in size
* marks the source's active call; other numbers are inactive results; i = inactive; ? = inconclusive; . = no result shown; [ ] = remark or other dose. % is set by controls: 0 for no effect and ±100 for the full control effect.

SMILES	HCV inh	HCMV inh	Vaccinia mCherry	FMDV inh	VACV Venus inh
Cc1cc(N)n2nc(C)c(-c3ccc(Cl)cc3)c2n1	11µM*	-32	?	0%	?
Nc1nc(-c2ccccc2)c(N=Nc2ccccc2Cl)s1	11µM*	44	-28%	-11%	?
COc1c(-c2ccccc2)oc2c(ccc3occc32)c1=O	?	-11	.	0%	.
COc1cc2c(OC(C)=O)c3c(c(-c4ccc5c(c4)OCO5)c2cc1OC)C(=O)OC3	?	-93*	?	0%	?
CCOc1cc2c(cc1/C=C1/NC(=O)N(CC(=O)OC)C1=O)OCO2	10µM*	23	-13%	-30%	-19%
NC(=S)N/N=C/c1ccc(C23CC4CC(CC(C4)C2)C3)cc1	?	.	-10%	-15%	-19%
CC(=O)Nc1ccc(-c2noc(-c3csc([C@@H]4C[C@H](O)[C@@H](CO)O4)n3)n2)cc1	.	3	4%	8%	24%
Cc1[nH]c(=O)[nH]c1C(=O)CCCCC(=O)O	13%	39	-3%	-2%	-11%
Cc1ccc(C(=O)C2CCN(C(=O)c3ccc(C)cc3)CC2)cc1	?	.	.	-45%	.
CCc1cc[n+](C2=C([O-])c3ccccc3C(=O)/C2=N\S(=O)(=O)c2cccs2)cc1	5µM*	?	?	?	?
NC(=O)c1c(NC(=O)CN2CCN(S(=O)(=O)c3ccccc3)CC2)sc2c1CCC2	10µM*	-34	?	?	-24%
CCOc1ccccc1NC(=O)CC(c1ccc(F)cc1)N1Cc2ccccc2C1=O (configuration not stated)	.	-36	-9%	-10%	-2%
COCCn1c(-c2cc(OC)c(OC)c(OC)c2)nc2oc3ccccc3c(=O)c2c1=O	?	-65*	.	0%	.
CC(C)C(=O)N1CCN(c2nc(-c3ccc(Cl)cc3)cs2)CC1	?	-70*	.	-13%	.
CC(C)(C)NC(=O)C(c1ccc(-c2ccccc2)cc1)N(C[C@H]1CC[C@@H]([C@@H]2CC[C@H](CO)O2)O1)C(=O)c1ccc(-c2ccccc2)cc1 (some centres not stated)	-24%	.	28µM*	?	?
COc1ccc(CC(=O)Nc2nc(-c3cc(OC)ccc3OC)cs2)cc1	13µM*	-23	11µM*	?	?
Cc1ccc(C)c(NC(=S)NC(NC(=O)N(C)C)C(Cl)(Cl)Cl)c1 (configuration not stated)	1%	30	-16%	.	-14%
Cc1cc(N2CCN(C)CC2)nc2ccc(NC(=O)CCC(=O)N3CCN(c4ccc([N+](=O)[O-])cc4)CC3)cc12	11µM*	-64*	?	-17%	-29%
O=C(/C=C/c1ccccc1)c1c[nH]c2ccccc12	0%	18	-21%[7.34 µM]	-29%	-18%[7.34 µM]
CC(O)(c1cccc(F)c1)c1nc(-c2cccc(C(F)(F)F)c2)cs1 (configuration not stated)	.	6	-17%	-10%	-17%
COc1ccc2nc(NC(=O)CSC3=NCCS3)sc2c1	?	-28	-8%[1.46 µM]	35%	?
COc1ccc(CCC(=O)NCCS(=O)(=O)N2CCN(c3ccccc3OC)CC2)cc1	14µM*	?	.	-25%	.
CN1CCN(CCC(=O)N2c3ccccc3Sc3ccc(C(F)(F)F)cc32)CC1	5.6µM*	-27	-19%	.	-27%
CCCCc1ccc(NC(=O)c2ccc(NS(C)(=O)=O)cc2)cc1	?	33	i	0%	-9%
CC1=NN(c2ccccc2)C(=O)/C1=C\C=C\c1ccccc1	?	-98*	-4%	22µM*	0%
SMILES	HCV inh	HCMV inh	Vaccinia mCherry	FMDV inh	VACV Venus inh
CCOc1ccc(CNC(=O)CCCn2nc(CC)n3c(cc4occc43)c2=O)cc1	?	-60*	.	-11%	.
O=C(NCC(O)c1ccccc1)c1ccc(Cl)c(S(=O)(=O)N2CCCCC2)c1 (configuration not stated)	10µM*	?	-27%	-13%	-26%
CC(C)C[C@@H]1Cc2[nH][nH]c(=O)c2[C@H](C(C)C)O1	.	?	-5%	-7%	-10%
Cc1cccc(-c2nnc3n2N=C(c2ccccc2Br)CS3)c1	?	-83*	-24%	?	-21%
COc1c2ccccc2nn1-c1ccc(-c2cn(Cc3ccccc3)nn2)cc1	.	-28	.	.	.
CCCc1cc(C(=O)N2CCCC(Nc3ccc(C)c(C)c3)C2)n(C)n1 (configuration not stated)	-15%	-28	-14%	-28%	-12%
CC(C)(C)n1nnnc1CN(Cc1ccco1)Cc1cc2cc3c(cc2[nH]c1=O)OCO3	-6%	-65*	.	0%	-25%
Cn1c(=O)n(CCc2ccccc2)c(=O)c2c1nc1n2CCCN1Cc1ccccc1	16%	16	.	20µM*	-7%
Cc1cc(/C=N/n2cnnc2)c(C)n1-c1ccc(OCc2ccccc2F)cc1	?	-93*	-20%	.	?
CN(NC(=O)C(C)(C)C)c1nc(-c2ccccc2)nnc1C(F)(F)F	16%	-63*	-5%	-11%	-8%
Cc1cccc(C)c1N1C(=O)c2cccc([N+](=O)[O-])c2C1=O	13%	-63*	i	-26%	-12%
O=C1C2C3C=CC(CC3)C2C(=O)N1c1ccccc1F (configuration not stated)	-4%	-63*	?	-14%	-5%
Cc1ccc(-n2[nH]c(C)c(/C=N/NC(=O)c3ccc([N+](=O)[O-])cc3)c2=O)c(C)c1	.	-3	.	.	.
CCOc1ccc(C(C)=O)cc1Cn1nc(C(=O)O)c2ccccc2c1=O	7.9µM*	40	-17%	?	-9%
Cc1ccccc1C(=O)Nc1ccc(C(=O)N/N=C/c2ccc(F)cc2)cc1	?	-24	-27%	-15%	?
Cc1cccc(NC(=O)C2CCN(S(=O)(=O)c3ccc4c(c3)CCCC(=O)N4)CC2)c1	.	15	-1%	-26%	0%
CCOCCCNC(=S)N1CCCN(c2nc3c(C)c(C)ccc3cc2C#N)CC1	10µM*	-9	-11%	-7%	-29%
CCOC(=O)c1cc(S(=O)(=O)N2CCN(c3cc(C)ccc3C)CC2)[nH]n1	.	12	-11%	-1%	-8%
S=C(NCC1CCCO1)N1CCN(c2nc(-c3ccccc3)cs2)CC1 (configuration not stated)	10µM*	-37	?	?	-13%
Cc1cc(Nc2ccccc2)nc(NCc2ccccc2)n1	?	-66*	-31%	-19%	?
COc1cccc(-c2cc(C(=O)Nc3cnn(Cc4ccc(Cl)cc4Cl)c3)no2)c1	.	?	?	-12%	11µM*
Cc1nc(Nc2ccncc2)c2oc3ccccc3c2n1	8.9µM*	-98*	.	?	.
N=c1n(CCO)c2ccccc2n1CCOc1ccc(Cl)cc1Cl	?	-2	?	28µM*	11µM*
COc1ccc(-c2csc(-c3ccc(O)cc3)n2)cc1	?	-24	3.5µM*	20%	?
COc1ccc(/C=N/Nc2nnc(Cc3ccc(OC)c(OC)c3)c(=O)[nH]2)cc1OC	?	-26	-8%	23%	7%
CCCCCCCCCCOC(=O)Cn1c(COc2ccccc2)[n+](C)c2ccccc21	?	-40	?	35µM*	11µM*
COc1ccccc1CC(=O)NCc1csc(-c2cccs2)n1	-13%	18	i	40%	-6%
CC(C)C[C@@H](CO)N(Cc1ccccc1)S(=O)(=O)N(Cc1ccccc1)[C@H](CO)CC(C)C	?	.	-27%	?	?
